Assay results: PubChem BioAssay AID743314 (Broad Institute, 2014)
Entries with a potency or affinity are not part of this list. Results filed as inconclusive are left out. Active and inactive are the calls of the source.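 The calls were made as follows: active = fitted half-maximal concentration no higher than twice the top tested dose, in every repeat run; inconclusive = repeat runs disagree, poor fit, or flat partial inhibition; inactive = the rest.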

molecular target: Endoplasmic reticulum aminopeptidase 1 (Homo sapiens) (UniProt Q9NZ08); assay: inhibition of human ERAP1 enzyme activity – biochemical, cherry-pick, set 2, plate reader, dose response (AID 743314); details: Recombinant ERAP1, Leu-AMC fluorescence, 60 min; series mostly up to 11 µM
Sequence (Q9NZ08 whole entry, looked up): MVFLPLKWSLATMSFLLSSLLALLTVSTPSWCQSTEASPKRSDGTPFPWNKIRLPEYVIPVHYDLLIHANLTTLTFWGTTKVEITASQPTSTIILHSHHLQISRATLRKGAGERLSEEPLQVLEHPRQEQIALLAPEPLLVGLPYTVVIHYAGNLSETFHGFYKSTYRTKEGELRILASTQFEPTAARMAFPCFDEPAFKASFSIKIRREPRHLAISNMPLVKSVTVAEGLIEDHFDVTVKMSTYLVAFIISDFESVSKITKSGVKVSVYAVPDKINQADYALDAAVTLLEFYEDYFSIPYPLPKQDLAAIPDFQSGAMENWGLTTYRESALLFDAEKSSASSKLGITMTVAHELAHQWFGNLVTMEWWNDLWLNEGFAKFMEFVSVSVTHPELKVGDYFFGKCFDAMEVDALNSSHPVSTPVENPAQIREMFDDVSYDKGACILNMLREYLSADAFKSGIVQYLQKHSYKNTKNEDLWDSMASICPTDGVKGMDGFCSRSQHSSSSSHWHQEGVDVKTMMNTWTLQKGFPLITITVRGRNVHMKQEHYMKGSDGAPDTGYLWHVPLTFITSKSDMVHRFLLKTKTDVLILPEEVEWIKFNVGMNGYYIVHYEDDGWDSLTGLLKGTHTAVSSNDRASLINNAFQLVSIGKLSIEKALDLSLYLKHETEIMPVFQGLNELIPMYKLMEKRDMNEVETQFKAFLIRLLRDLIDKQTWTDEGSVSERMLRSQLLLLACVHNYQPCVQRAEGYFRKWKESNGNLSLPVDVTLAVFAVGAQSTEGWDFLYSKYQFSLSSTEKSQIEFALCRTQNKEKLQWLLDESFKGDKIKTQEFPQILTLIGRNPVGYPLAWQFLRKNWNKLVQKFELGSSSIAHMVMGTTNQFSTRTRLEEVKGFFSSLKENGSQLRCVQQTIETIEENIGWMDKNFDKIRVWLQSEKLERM

outcome, inactive:
CSc1cccc(NC(=O)CCCNC(=O)c2ccc(Cl)cc2)c1, COc1ccc(NC(=O)Nc2cccc3c2O[C@H](CN(C)Cc2ccc(C(=O)O)cc2)[C@H](C)CN([C@@H](C)CO)C3=O)cc1, N#Cc1ccccc1OCC(=O)OCC(=O)c1ccc2c(c1)NC(=O)CO2, CC(C)c1ccc(OC(=O)c2cccc(S(=O)(=O)N3CCN(C)CC3)c2)cc1, Cc1ccc(S(=O)(=O)Nc2ccc3c(c2)CC(=O)N([C@H](C)CO)C[C@H](C)[C@H](CN(C)Cc2ccccc2)O3)cc1, CC(C)NC(=O)N[C@@H]1CC[C@@H](CCNS(=O)(=O)c2ccc(Cl)cc2)O[C@@H]1CO, CN(CC(=O)Nc1ccccc1C(F)(F)F)C(=O)CSc1nnc(-c2ccncc2)n1C, COc1ccc(CN(C)C[C@@H]2Oc3c(NC(=O)NC4CCCCC4)cccc3C(=O)N([C@@H](C)CO)C[C@@H]2C)cc1, COCc1cn(CC[C@@H]2CC[C@H](NC(=O)CCN3CCCCC3)[C@H](CO)O2)nn1, CCCC(=O)Nc1ccc2c(c1)OC[C@@H](C)N(CC1CCOCC1)C[C@H](C)[C@@H](OC)CN(C)C2=O, COc1ccc(-c2c(C)c3ccc(O)cc3oc2=O)cc1OC, COc1ccccc1OCCNC(=O)C1CCCCC1, O=C(C[C@@H]1C=C[C@H](NC(=O)Nc2cccc(F)c2)[C@H](CO)O1)NCC1CCCCC1, C[C@@H]1CN([C@H](C)CO)C(=O)c2cccc(NC(=O)Nc3ccc(C(F)(F)F)cc3)c2O[C@@H]1CN(C)C
